Compounds with a hit are over-represented: about 11% of the library has one in this group of screens.
Ins promoter up = insulin promoter activators in MIN6 cells, imaging, high-content screening, mouse beta cells. MIN6 insulin promoter-GFP reporter; active compounds read high. z-score at 5 µM. 0.3% of 190,000 active;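 active means z-score above 3 at 5 µM with at least 500 cells counted in the well; inconclusive means wells under 500 cells, flagged as cytotoxic or low count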
Lmaj promast = Leishmania major promastigote growth inhibition, primary screen; inhibition, % at 10 µM; Leishmania major promastigotes, resazurin fluorescence viability; 9% of 200,000 active; in the data active means inhibition above about 50%;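 further: promastigotes grown with compound for 44 hours at 28 °C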
WT yeast gro inh = growth inhibition of WT strain, primary screen, mitochondrial fusion inhibitor project, WT and mutant strains, chemical genetic; 2.1% of 190,000 active; inhibition, % at 10 µM; mitochondrial fusion phenotypic screen; in the data active means inhibition above about 58%; tested in S. cerevisiae
Insulin prom inh = inhibitors of insulin promoter-driven GFP, primary screen, imaging, TRM-6 cells (human fetal islet line), eGFP reporter, cell count | inhibition, % at 2 µM | 0.9% of 130,000 active | reporter expression induced with tamoxifen;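 active means inhibition above the mean plus 3 SD, with well images judged a real hit on visual review, cut at about 60% in these data, passing the limit was not always enough; inconclusive means inhibition over the cutoff but images rejected on review; inactive means inhibition not above the cutoff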
Autophagy HCS = autophagy modulators in MEF cells, primary screen, imaging, high-content, MEF GFP-LC3; MEF GFP-LC3 puncta imaging; test concentration mostly 10 µM; calls only at 10 µM (by protocol); 0.98% of 190,000 active; AID 463193, 2010;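 active means percentage of spot-positive cells more than 3 SD above its plate mean, without a fluorescence outlier flag or 80% toxicity; inconclusive means no clear call, values can overlap the other calls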;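 further: spot-positive cell cutoff set from DMSO-treated cells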
* = called active by the depositor.

`CCOc1cc(C(=O)OC(C)C(=O)Nc2ncc(Cl)cc2Cl)ccc1OCC(=O)N1CCOCC1` (centres undefined) gave Ins promoter up 0.52, Lmaj promast 73.2*, WT yeast gro inh 11.7, Insulin prom inh 29.9 and Autophagy HCS inactive.
For Cc1ccc(N2C(=O)N(c3ccc(C)cc3)C3CS(=O)(=O)CC32)cc1 (centres undefined) the results were Ins promoter up 0.05, Lmaj promast 5.6, WT yeast gro inh -8.1 and Autophagy HCS inactive.
`N#CC(C#N)=C1C=CC=CN1/C(=C\c1ccccc1)C(=O)c1cccs1` gave Lmaj promast 6.7, WT yeast gro inh -7.5 and Autophagy HCS inactive.
For c1ccc(COc2ccccc2CNC23CC4CC(CC(C4)C2)C3)cc1 the results were Ins promoter up -2.47, Lmaj promast 71.0*, WT yeast gro inh 34.3, Insulin prom inh -58.8 and Autophagy HCS inactive.
For C=CCn1c(=N)n(CC(=O)c2ccc(Br)s2)c2ccccc21 the results were Ins promoter up 0.64, Lmaj promast 97.2*, WT yeast gro inh 20.6, Insulin prom inh -46.1 and Autophagy HCS inactive.
`COC(=O)CNC(c1ccccc1)c1cc(Cl)ccc1NC(=O)c1cccc(Cl)c1` (centres undefined) gave Ins promoter up -0.46, Lmaj promast 5.6, WT yeast gro inh 58.2* and Autophagy HCS inactive.
For CCCN(CCC)CCCNC(=O)c1cn(CC)c2ccc(S(=O)(=O)N3CCc4ccccc4C3)cc2c1=O the results were Ins promoter up -0.48, Lmaj promast 99.4*, WT yeast gro inh -7.2, Insulin prom inh -35.7 and Autophagy HCS inactive.
Screening CN1/C(=C\C(=O)CSc2nnc(N)s2)C(C)(C)c2ccccc21 returned Ins promoter up -0.62, Lmaj promast 37.6, WT yeast gro inh 4.0, Insulin prom inh -32.0 and Autophagy HCS inactive.
COc1ccc(Cn2c(O)c(C=Nc3ccc(C)cc3)c3ccccc3c2=O)cc1 was read as Ins promoter up 0.35, Lmaj promast 92.3*, WT yeast gro inh -2.6, Insulin prom inh 29.9 and Autophagy HCS inactive.
For CCN(CC)CCNC(=O)c1cn(-c2ccccc2)nc1-c1cccs1 the results were Ins promoter up 0.61, Lmaj promast 22.0, Insulin prom inh -12.3 and Autophagy HCS inactive.
Screening CCOc1ccc(NCc2nnc(SCc3ccc(Cl)cc3)n2-c2ccccc2)cc1 returned Lmaj promast 24.1, WT yeast gro inh 60.3*, Insulin prom inh 46.7 and Autophagy HCS inactive.
CC(C)(C)c1ccc(C(=O)NC(=S)Nc2nc3c(s2)CCCC3)cc1 was read as Ins promoter up 0.64, Lmaj promast 67.4*, WT yeast gro inh 40.2, Insulin prom inh -33.3 and Autophagy HCS inactive.
CC(C)=CC(=O)Nc1ccc(S(=O)(=O)Nc2ccccn2)cc1 was read as Ins promoter up 0.16, Lmaj promast -3.0, WT yeast gro inh 6.5, Insulin prom inh -17.6 and Autophagy HCS inactive.
Screening CCOC(=O)c1cc(C(=O)OCC)c(=O)[nH]c1N1CCCC1 returned Ins promoter up 0.18, Lmaj promast -2.4, WT yeast gro inh -7.8, Insulin prom inh -35.3 and Autophagy HCS inactive.
For COC(=O)c1ccccc1NC(=O)Cn1c(=O)n(Cc2ccccc2)c(=O)c2c(C)c(C)sc21 the results were Ins promoter up -0.44, Lmaj promast 89.1*, WT yeast gro inh 17.5, Insulin prom inh -80.0 and Autophagy HCS inactive.
Cc1ccc2[nH]c3c(NCc4ccco4)ncnc3c2c1 was read as Ins promoter up -6.84, Lmaj promast 28.1, WT yeast gro inh 11.0, Insulin prom inh 84.8* and Autophagy HCS inactive.
COc1ccc(OC)c(N/C(=N/c2nc(C)cc(C)n2)NC(C)=O)c1 was read as Ins promoter up -0.15.
CCCC[C@@H]1CNC(=S)N1CCc1cccc(F)c1 was read as Ins promoter up 0.1, Lmaj promast 0.7, WT yeast gro inh 65.1* and Autophagy HCS inactive.
O=C(O)CCC(=O)Nc1ccccc1C(=O)N1CCN(c2ccc(Cl)cc2)CC1 was read as Ins promoter up 0.41, Lmaj promast -4.4, WT yeast gro inh -4.5 and Autophagy HCS inactive.
Screening COc1ccc(OC)c(NS(=O)(=O)c2cc(OC)ccc2OC)c1 returned Ins promoter up 0.33, Lmaj promast 86.9*, WT yeast gro inh -1.1, Insulin prom inh 17.3 and Autophagy HCS inactive.
Cc1cc(C)nc(/N=C(\N)N(Cc2ccccc2)Cc2ccccc2)n1 was read as Ins promoter up -0.81, Lmaj promast 89.9*, WT yeast gro inh 23.1 and Autophagy HCS inactive.
Screening CCc1ccc(NC(=S)Nc2cc(OC)c(NC(=O)C(C)C)cc2OC)cc1 returned Ins promoter up -0.58, Lmaj promast 2.2, WT yeast gro inh 4.0 and Autophagy HCS inactive.
CC1=C(C#N)C(NC(=O)c2ccc(C)cc2)(C(F)(F)F)C(=O)N1 (centres undefined) was read as Ins promoter up -0.19, Lmaj promast -3.2, WT yeast gro inh 76.7*, Insulin prom inh -3.3 and Autophagy HCS inactive.
C/C(=N\NC(=O)OC(C)(C)C)c1ccccc1Br was read as Lmaj promast 0.2, WT yeast gro inh -10.8 and Autophagy HCS inactive.
`CCOc1ccc2nc(CN3CCN(Cc4ccsc4)C(CCO)C3)ccc2c1` (centres undefined) gave Ins promoter up 0.31, Lmaj promast 21.2, WT yeast gro inh 7.8 and Autophagy HCS inactive.
CCn1c(SCC(=O)c2ccc(Br)cc2)nnc1C(C)NC(=O)Cc1ccc(OC)cc1 (centres undefined) was read as Lmaj promast -6.3, WT yeast gro inh -2.0, Insulin prom inh 3.6 and Autophagy HCS inactive.
`O=C(Oc1ccccc1C(=O)Nc1ccccc1)c1ccc(Br)c([N+](=O)[O-])c1` gave Ins promoter up 0.5, Lmaj promast 21.6, WT yeast gro inh 26.1, Insulin prom inh 61.5 and Autophagy HCS inactive.
`c1ccc2c(Nc3ccc4c(c3)OCCO4)c3c(nc2c1)CCCC3` gave Lmaj promast 98.9*, WT yeast gro inh 13.0 and Autophagy HCS inactive.
`Cc1ccc(NC(=S)N=Nc2c(O)[nH]c3ccccc23)cc1` gave Ins promoter up -1.41, Lmaj promast 90.6*, WT yeast gro inh 45.6 and Autophagy HCS inactive.
`O=C(Nc1nnc(-c2cccs2)o1)C1CC1` gave Ins promoter up 0.35, Lmaj promast -2.7, WT yeast gro inh -6.1 and Autophagy HCS inactive.
For N#CC1=C2SCC(O)(c3ccccc3)N2C(=O)CC1c1cccs1 (centres undefined) the results were Ins promoter up -0.77, Lmaj promast 90.4*, WT yeast gro inh 5.8 and Autophagy HCS inactive.
CCc1ccc2nc(Nc3nc(COC)cc(=O)[nH]3)nc(C)c2c1 was read as Ins promoter up -1.2, Lmaj promast 11.6, WT yeast gro inh -1.9, Insulin prom inh 0.0 and Autophagy HCS inactive.
Screening COc1ccc(-c2csc(N3C(=O)C4C5c6ccccc6C(c6ccccc65)[C@@H]4C3=O)n2)cc1 (some centres undefined) returned Ins promoter up -0.09, Lmaj promast -3.8, WT yeast gro inh 4.1, Insulin prom inh -40.0 and Autophagy HCS inactive.
O=C(Nc1ccncc1)c1ccc2c(c1)S(=O)(=O)c1ccccc1C2=O was read as Ins promoter up -0.21, Lmaj promast 99.5*, WT yeast gro inh -16.6 and Autophagy HCS inactive.
CC(C)(C)/C(O)=C/c1nc2ccccc2[nH]c1=O was read as Ins promoter up -0.02, Lmaj promast -5.4, WT yeast gro inh -17.4 and Autophagy HCS inactive.
